For 6 compounds, inhibition results are on record in PubChem BioAssay.

Molecules are shown by their SMILES. Values without a mark were called inactive. Calls of active or inactive are those of the source. Unless noted, no stated cut-off is given here; in the data, active means inhibition above about 30%; inactive means the rest.

The target in assay [1] is Nuclear receptor coactivator 3 (Homo sapiens) (UniProt Q9Y6Q9). The experiment in a line: NCOA3 GAL4-fusion reporter inhibition – cell-based, luminescence, quadruplicate, confirmation (AID 588792;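 active means mean inhibition over 43.08%, the solvent-only control mean plus 3 SD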;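 further: 0% = DMSO treated cells and 100% = gossypol at 36 µM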). As to conditions: HEK293 GAL4-SRC3 luciferase reporter, at 3.6 µM, stronger effect = higher value. (Reporter assays use an easily measured gene product as a stand-in for the process of interest.)

Assay [2] relates to transactivating tegument protein VP16 (Human herpesvirus 1), Gal4-VP16 luciferase reporter. Nature of the assay: repression of VP16-driven luciferase reporter – cell-based, luminescence, high throughput, counter-screen for SRC3 inhibitor project (AID 588794). The conditions noted are these: mammalian cells, at 3.6 µM, stronger effect = higher value.
Assay [3] concerns the target Nuclear receptor coactivator 1 (Homo sapiens) (UniProt Q15788). The experiment in a line: NCOA1 GAL4-fusion reporter inhibition – cell-based, luminescence, quadruplicate, confirmation (AID 588820;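 active means mean inhibition above 46.68%, the untreated control wells mean plus 3 SD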;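 further: 0% = DMSO wells and 100% = gossypol 36 µM treated wells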). As to conditions: HEK293 GAL4-SRC1 luciferase reporter, at 3.6 µM, stronger effect = higher value.
Assay [4] is described as follows: repression of VP16-driven luciferase reporter – cell-based, luminescence, high throughput, counter-screen for SRC1 inhibitor project (AID 588824; in the data active means inhibition above about 25%). As to conditions: cell-based VP16 transactivation luciferase luminescence; at 3.6 µM; stronger effect = higher value.
The nature of assay [5]: StAR promoter reporter inhibitors, counter-screen for LRH-1 inverse agonist project, cell-based, luminescence, high throughput (AID 651611; in the data active means inhibition above about 28%). The conditions noted are these: StAR promoter luciferase reporter counterscreen, at 3.6 µM, stronger effect = higher value. A general note: A counterscreen serves to expose hits that act by an unwanted route or on another target.
Assay [6] concerns the target Nuclear receptor subfamily 5 group A member 2 (Homo sapiens) (UniProt O00482). Nature of the assay: NR5A2 activity suppression in reporter cells – cell-based, luminescence, confirmation (AID 651613; in the data active means inhibition above about 42%;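 further: HEK293T cells co-transfected with LRH-1 and StAR promoter luciferase reporter; 0% = vehicle wells and 100% = parental cells lacking receptor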). The conditions noted are these: cell-based LRH-1 luciferase reporter, inverse agonism; at 3.6 µM; stronger effect = higher value.
In assay [7] the target is Steroidogenic factor 1 (Homo sapiens) (UniProt Q13285). Nature of the assay: inverse agonism at SF1 nuclear receptor – cell-based, luminescence, high throughput, counter-screen for LRH-1 inverse agonist project (AID 651614; in the data active means inhibition above about 44%;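 further: cells cotransfected with StAR promoter reporter and SF1 expression vector; 0% = vehicle on cells with receptor and 100% = vehicle on cells lacking receptor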). The conditions noted are these: cell-based SF1 luciferase reporter, at 3.6 µM, stronger effect = higher value.
Assay [8] in a line: compounds suppressing VP16-driven luciferase signal – cell-based, luminescence, high throughput, counter-screen for LRH-1 inverse agonist project (AID 651615; in the data active means inhibition above about 33%). The conditions noted are these: Gal4-VP16 luciferase reporter cells, at 3.6 µM, stronger effect = higher value.

Chain of Nuclear receptor coactivator 3 (Homo sapiens) (Q9Y6Q9 whole entry, looked up, the tested form may be a part): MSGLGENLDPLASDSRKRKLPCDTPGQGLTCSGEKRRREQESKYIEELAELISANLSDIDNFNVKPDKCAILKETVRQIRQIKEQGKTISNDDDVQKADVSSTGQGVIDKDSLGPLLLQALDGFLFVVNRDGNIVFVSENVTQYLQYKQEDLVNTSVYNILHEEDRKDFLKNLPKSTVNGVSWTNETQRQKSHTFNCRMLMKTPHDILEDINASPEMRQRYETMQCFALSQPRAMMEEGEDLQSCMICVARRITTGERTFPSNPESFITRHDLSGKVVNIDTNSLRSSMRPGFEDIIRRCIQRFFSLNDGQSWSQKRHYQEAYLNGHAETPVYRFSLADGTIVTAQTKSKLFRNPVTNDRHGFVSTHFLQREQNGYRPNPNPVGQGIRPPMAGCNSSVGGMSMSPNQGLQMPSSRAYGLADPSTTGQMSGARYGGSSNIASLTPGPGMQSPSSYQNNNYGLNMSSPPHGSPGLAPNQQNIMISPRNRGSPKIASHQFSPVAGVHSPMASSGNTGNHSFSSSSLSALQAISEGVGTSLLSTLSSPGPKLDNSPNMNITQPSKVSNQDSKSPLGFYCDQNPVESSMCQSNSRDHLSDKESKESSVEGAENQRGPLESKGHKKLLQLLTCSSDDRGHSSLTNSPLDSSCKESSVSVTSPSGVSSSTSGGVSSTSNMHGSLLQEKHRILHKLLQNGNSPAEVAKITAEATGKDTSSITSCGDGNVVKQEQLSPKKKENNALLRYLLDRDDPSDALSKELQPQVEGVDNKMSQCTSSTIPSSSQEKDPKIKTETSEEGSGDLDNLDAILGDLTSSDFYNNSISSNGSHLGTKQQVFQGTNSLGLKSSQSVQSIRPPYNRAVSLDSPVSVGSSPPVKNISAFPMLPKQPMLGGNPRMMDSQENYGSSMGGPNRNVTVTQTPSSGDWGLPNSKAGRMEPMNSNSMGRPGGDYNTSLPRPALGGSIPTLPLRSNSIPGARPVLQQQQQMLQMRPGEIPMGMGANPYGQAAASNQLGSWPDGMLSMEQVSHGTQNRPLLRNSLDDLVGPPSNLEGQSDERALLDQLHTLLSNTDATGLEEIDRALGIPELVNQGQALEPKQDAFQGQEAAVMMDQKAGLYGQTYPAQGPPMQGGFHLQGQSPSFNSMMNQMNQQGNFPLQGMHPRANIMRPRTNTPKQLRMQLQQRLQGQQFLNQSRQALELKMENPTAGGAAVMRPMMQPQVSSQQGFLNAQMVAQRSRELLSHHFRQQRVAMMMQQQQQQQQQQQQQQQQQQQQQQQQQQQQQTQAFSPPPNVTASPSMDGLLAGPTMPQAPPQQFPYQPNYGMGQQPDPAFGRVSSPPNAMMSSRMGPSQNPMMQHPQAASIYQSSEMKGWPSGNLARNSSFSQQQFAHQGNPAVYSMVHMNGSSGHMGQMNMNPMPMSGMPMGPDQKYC
Chain of Steroidogenic factor 1 (Homo sapiens) (Q13285 whole entry, looked up, the tested form may be a part): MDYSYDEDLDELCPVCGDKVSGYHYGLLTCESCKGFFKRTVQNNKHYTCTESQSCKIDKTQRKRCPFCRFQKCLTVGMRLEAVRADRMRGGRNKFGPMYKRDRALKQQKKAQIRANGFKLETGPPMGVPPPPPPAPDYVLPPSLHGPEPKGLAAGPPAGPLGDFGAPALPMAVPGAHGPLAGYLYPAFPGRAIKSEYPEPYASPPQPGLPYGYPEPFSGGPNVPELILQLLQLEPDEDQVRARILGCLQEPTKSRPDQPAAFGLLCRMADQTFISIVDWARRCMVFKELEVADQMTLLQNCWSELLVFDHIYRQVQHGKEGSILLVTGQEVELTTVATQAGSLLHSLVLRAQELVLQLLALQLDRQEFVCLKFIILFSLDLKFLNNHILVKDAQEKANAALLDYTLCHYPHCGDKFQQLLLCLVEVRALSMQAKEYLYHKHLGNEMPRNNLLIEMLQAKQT
Chain of Nuclear receptor coactivator 1 (Homo sapiens) (Q15788 whole entry, looked up, the tested form may be a part): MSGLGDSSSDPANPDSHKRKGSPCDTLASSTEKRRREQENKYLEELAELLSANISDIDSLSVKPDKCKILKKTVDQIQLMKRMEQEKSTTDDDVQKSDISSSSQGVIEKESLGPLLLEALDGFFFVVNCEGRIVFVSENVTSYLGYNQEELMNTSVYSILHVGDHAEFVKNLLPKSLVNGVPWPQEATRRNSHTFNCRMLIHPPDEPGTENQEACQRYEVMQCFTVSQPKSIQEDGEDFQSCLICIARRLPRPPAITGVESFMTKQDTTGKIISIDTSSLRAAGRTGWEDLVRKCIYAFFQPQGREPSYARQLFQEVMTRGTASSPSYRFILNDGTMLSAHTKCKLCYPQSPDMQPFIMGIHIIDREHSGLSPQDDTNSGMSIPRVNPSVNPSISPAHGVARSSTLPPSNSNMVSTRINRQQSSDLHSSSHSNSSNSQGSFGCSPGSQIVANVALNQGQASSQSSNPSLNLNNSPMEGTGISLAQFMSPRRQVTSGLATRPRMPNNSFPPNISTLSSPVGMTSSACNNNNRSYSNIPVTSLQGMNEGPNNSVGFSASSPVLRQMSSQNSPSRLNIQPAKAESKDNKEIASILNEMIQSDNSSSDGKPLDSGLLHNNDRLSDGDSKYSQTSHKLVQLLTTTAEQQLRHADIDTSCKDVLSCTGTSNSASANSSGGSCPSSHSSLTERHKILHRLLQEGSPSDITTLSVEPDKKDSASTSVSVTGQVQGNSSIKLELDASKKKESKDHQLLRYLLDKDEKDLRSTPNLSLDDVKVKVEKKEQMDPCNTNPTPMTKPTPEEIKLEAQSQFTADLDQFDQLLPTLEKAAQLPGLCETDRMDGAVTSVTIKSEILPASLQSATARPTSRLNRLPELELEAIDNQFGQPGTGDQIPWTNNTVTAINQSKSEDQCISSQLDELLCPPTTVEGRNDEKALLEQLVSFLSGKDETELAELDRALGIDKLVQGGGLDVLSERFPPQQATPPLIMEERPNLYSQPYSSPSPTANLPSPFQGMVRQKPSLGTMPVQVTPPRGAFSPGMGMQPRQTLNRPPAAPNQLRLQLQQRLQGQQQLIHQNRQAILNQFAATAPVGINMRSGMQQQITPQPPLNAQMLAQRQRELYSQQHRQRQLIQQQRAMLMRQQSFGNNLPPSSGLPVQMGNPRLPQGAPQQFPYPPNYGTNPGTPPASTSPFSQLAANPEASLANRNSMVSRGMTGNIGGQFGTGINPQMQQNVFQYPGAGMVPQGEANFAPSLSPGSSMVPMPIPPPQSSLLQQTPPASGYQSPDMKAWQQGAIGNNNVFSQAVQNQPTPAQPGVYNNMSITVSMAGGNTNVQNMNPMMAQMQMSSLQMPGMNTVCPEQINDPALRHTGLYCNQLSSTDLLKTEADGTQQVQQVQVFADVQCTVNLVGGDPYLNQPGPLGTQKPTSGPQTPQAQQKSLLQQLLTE
Chain of Nuclear receptor subfamily 5 group A member 2 (Homo sapiens) (O00482 whole entry, looked up): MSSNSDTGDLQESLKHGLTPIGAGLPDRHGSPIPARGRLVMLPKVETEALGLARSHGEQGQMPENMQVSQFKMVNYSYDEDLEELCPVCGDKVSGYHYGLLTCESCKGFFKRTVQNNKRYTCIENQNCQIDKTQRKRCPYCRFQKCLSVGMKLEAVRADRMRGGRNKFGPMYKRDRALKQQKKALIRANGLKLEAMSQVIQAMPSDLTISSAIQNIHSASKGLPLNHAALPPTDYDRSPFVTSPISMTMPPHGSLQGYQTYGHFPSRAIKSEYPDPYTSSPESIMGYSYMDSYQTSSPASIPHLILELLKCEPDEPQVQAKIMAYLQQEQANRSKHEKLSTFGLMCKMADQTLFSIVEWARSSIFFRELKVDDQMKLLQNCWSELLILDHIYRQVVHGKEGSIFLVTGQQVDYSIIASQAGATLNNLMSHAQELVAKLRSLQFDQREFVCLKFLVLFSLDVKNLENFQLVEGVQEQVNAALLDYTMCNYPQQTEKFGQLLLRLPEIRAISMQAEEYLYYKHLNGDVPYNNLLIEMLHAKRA

In general, inhibition refers to the share of the control response that was lost under treatment. With `CN(C)CCNc1ccc(CO)c2oc3ccc(O)cc3c(=O)c12`, the inhibition was 4.57% in assay [1]; 31% (active) in assay [2]; 33% in assay [3]; 33.1% (active) in assay [4]; 47.7% (active) in assay [5]; 53.7% (active) in assay [6]. Further, the inhibition in assay [7] is 53.1% (active); in assay [8] it was 48.4% (active).
Regarding `CCCC(=O)NC(c1ccccc1Cl)c1ccc2cccnc2c1O` (stereo not drawn), the inhibition in assay [1] was 55.3% (active); in assay [2], 47.8% (active); in assay [3], 35.6%; in assay [4], 53.4% (active); in assay [5], 82.7% (active); in assay [6], 99.2% (active). For the same compound, the values for the inhibition in assay [7] and in assay [8] were 90.3% (active) and 83.2% (active), respectively.
In the case of `CC1(C)CC(N2CCN(c3ccccc3)CC2)=CC(=[N+]2CCCC2)C1`, the inhibition in assay [1] was 23.8%; in assay [2], 37.6% (active); in assay [3], 2.88%; in assay [4] it was 33.1% (active); in assay [5], 30% (active); in assay [6], 73.2% (active). Further, the figures for the inhibition in assay [7] and in assay [8] were 66.5% (active) and 63.7% (active), respectively.
As for `Cc1onc(-c2ccccc2)c1C(=O)NC(=S)NNC(=O)c1ccccc1O`, the inhibition in assay [1] was 54.8% (active); in assay [2], 82% (active); in assay [3] it was 66.5% (active); in assay [4] it was 77.6% (active); in assay [5], 70% (active); in assay [6] it was 96.8% (active). Moreover, the figures for the inhibition in assay [7] and in assay [8] were 83.4% (active) and 83.3% (active), respectively.
Take `Cc1ccc2[nH]cc(/C=C/c3cc[n+](C)cc3)c2c1`: the inhibition is 40.1% in assay [1]; 52.6% (active) in assay [2]; 14.5% in assay [3]; 59.7% (active) in assay [4]; 42.2% (active) in assay [5]; 84% (active) in assay [6]. For the same compound, the inhibition in assay [7] was 75.5% (active); in assay [8], 70.5% (active).
Consider `COc1ccc(-c2cn(-c3ccc(OC)cc3)c3[n+]2-c2ccccc2CC3)cc1`, for which the inhibition in assay [1] was 46.3% (active); in assay [2], 55.9% (active); in assay [3] it was 34.7%; in assay [4], 59.9% (active); in assay [5], 40.8% (active); in assay [6], 88.8% (active). Further, the inhibition in assay [7] was 82.3% (active); in assay [8], 77.8% (active).
